Bioassay records: PubChem BioAssay, several laboratories
L major viab: Leishmania major promastigote growth inhibition, primary screen | inhibition, % at 10 µM | AID 1063, 2008 | hit rate 9% among 200,000 | Leishmania major promastigotes, resazurin fluorescence viability; in the data active = inhibition above about 50%;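 also: promastigotes grown with compound for 44 hours at 28 °C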
p97 ATPase inh: inhibitors of human p97 ATPase, primary screen, biochemical | Transitional endoplasmic reticulum ATPase (Homo sapiens), P55072 | recombinant p97 ATPase, Kinase-Glo ATP luminescence, 3 h | inhibition, % at 8 µM | hit rate 0.42% among 220,000 | AID 1481, 2009; in the data active = inhibition above about 15%;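 also: 0% = DMSO vehicle and 100% = wells lacking enzyme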
Insulin prom inh: inhibitors of insulin promoter-driven GFP, primary screen, imaging, TRM-6 cells (human fetal islet line), eGFP reporter, cell count. reporter expression induced with tamoxifen. hit rate 0.9% among 130,000. inhibition, % at 2 µM;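 active = inhibition above the mean plus 3 SD, with well images judged a real hit on visual review, cut at about 60% in these data, passing the limit was not always enough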
HCT116 PTEN-null: growth suppression of PTEN-null HCT116, primary screen, cell-based, CellTiter-Glo. HCT116 PTEN-null viability, 60 h; active compounds read low. viability, % at 10 µM. hit rate 1.2% among 140,000;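 active = viability at or below a set limit, 4 SD under the median of all tested compounds, cut at about 3.7% in these data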;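 also: PTEN knockout HCT116 line with beta catenin targeted HCT116 as companion control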
HCT116 bCat-KO: primary screen for growth suppressors in beta-catenin knockout HCT116 cells (colon tumor, human) | HCT116 beta-catenin knockout viability, CellTiter-Glo, 60 h; active compounds read low | viability, % at 10 µM | hit rate 1.5% among 140,000;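 active = viability at or under a set limit, the compound median less 4 SD, cut at about 6% in these data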;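 also: 0% = Hyamine 1622 control at 20 µM and 100% = untreated cell control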
ROMK primary: ROMK potassium channel modulators, primary screen, cell-based, thallium flux, MLSMR library; ATP-sensitive inward rectifier potassium channel 1 (Homo sapiens), P48048; Tet-inducible ROMK, thallium flux fluorescence; actives lie on both sides; B-score at 10 µM; hit rate 2% among 130,000;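 active = signal ratio slope over the read window, or its plate-corrected B-score, at least 3 SD from the plate mean, either direction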;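 also: B-score of the F/F0 ratio slope over 7 to 12 s after thallium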
Target sequence (P48048 whole entry, looked up): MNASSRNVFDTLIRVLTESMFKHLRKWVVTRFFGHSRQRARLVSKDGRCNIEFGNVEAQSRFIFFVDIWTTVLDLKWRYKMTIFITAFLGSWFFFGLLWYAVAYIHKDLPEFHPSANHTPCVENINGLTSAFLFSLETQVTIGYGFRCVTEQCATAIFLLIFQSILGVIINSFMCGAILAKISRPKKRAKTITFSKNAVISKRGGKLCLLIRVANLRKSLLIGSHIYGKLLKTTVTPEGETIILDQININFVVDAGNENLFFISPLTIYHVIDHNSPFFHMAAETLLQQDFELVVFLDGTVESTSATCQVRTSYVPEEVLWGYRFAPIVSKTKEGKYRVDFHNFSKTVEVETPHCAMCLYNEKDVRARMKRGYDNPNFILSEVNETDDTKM
Numbers without * were called inactive; · = no result shown. The list is not random: actives were taken first. Their share in the collection is about 10%.

SMILES	L major viab	p97 ATPase inh	Insulin prom inh	HCT116 PTEN-null	HCT116 bCat-KO	ROMK primary
COc1ccc(OC)c(/C=C/c2c([N+](=O)[O-])c(=O)n(C)c(=O)n2C)c1	47.2	3.5	·	·	·	0.0446
CCOC(=O)C1(CC2CCCCO2)CCN(Cc2nccn2-c2cccc(C)c2)CC1 (stereo unspecified)	52.5*	-0.4	·	·	·	-0.0396
Cc1cc(C)c(O)c(C2(O)C(=O)c3ccccc3C2=O)c1	·	-2.4	·	·	·	·
Cc1ccccc1NS(=O)(=O)c1cc(C(=O)N2CCCC2)ccc1C	-1.4	4.8	-17.9	99.7	118.5	·
CCN(CC)S(=O)(=O)c1ccc(N/N=C/c2ccc(O)cc2O)nc1	98.5*	12.9	46.7	13.8	12.0	0.0972
CCn1ncc(N(C)N)c(Cl)c1=O	-7.1	3.3	·	·	·	0.795
O=C(NCC1COc2ccccc2O1)C1CCCN(S(=O)(=O)c2cnc[nH]2)C1 (stereo unspecified)	-5.4	2.7	-60.0	·	·	·
COc1ccc(-c2nc(-c3ccccc3)[nH]c(=O)c2C#N)cc1	-11.3	2.9	·	84.4	90.4	2.43
N#Cc1ccc(C(=O)N/N=C/c2cn(CC(=O)O)c3ccccc23)c(F)c1	57.8*	5.6	-19.4	92.1	83.6	0.593
CCOc1ccc(-c2nnc3sc(-c4ccccc4OC)nn23)cc1	4.5	11.3	-52.0	·	·	3.32*
COc1cc(/C=C/C(=O)OCC(=O)N2CC3(C)CC2CC(C)(C)C3)ccc1O (stereo unspecified)	14.6	-1.3	23.1	79.6	76.1	-0.0699
COc1cccc(/C=C/c2ccncc2)c1OC	85.8*	-8.9	·	76.8	92.8	·
O=C(COc1ccc(F)cc1)NC1CC1	2.1	-2.6	·	93.5	100.1	0.729
COc1ccccc1NS(=O)(=O)c1cc(NC(=O)c2[nH]c(C)c(C(C)=O)c2C)ccc1N1CCOCC1	·	3.5	·	·	·	·
CCOc1ccc(C(Nc2cccnc2)c2cc(Cl)c3cccnc3c2O)cc1 (stereo unspecified)	89.5*	6.3	·	·	·	0.321
CC(=O)C1=C(C)Nc2ncnn2C1c1ccccc1OCc1ccccc1 (stereo unspecified)	61.4*	-2.9	33.3	100.0	93.6	·
COc1ccc(Cc2nc(-c3ccc(NC(=O)c4cccnc4)cc3)no2)cc1	-5.9	-5.6	-114.8	97.9	94.9	0.679
Cc1ccc(S(=O)(=O)NC(C)(C)CN2CCC(Cc3ccccc3)CC2)cc1	·	-12.7	·	·	·	·
CCc1ccc(C2=NN(S(C)(=O)=O)C(c3cccs3)C2)cc1 (stereo unspecified)	67.3*	-1.2	-441.7	82.5	65.6	-0.786
Cc1[nH]n2c(=O)c3c(nc2c1-c1ccc(F)cc1)CCCC3	100.3*	3.6	·	·	·	0.055
CCOC(=O)N1CCN(C(=O)c2ccc(Cl)nc2)CC1	·	-1.7	·	·	·	·
Cc1csc(NC(=O)c2ccc(S(=O)(=O)N(C)c3ccccc3)cc2)n1	98.0*	-0.4	48.6	81.3	80.6	·
O=C(CSCc1ccc(Cl)cc1)Nc1ccc2c(c1)OCCO2	-3.3	0.9	6.7	100.3	102.7	·
COCCCC1CCN(Cc2cn[nH]c2-c2cc(OC)c(OC)c(OC)c2)CC1	5.2	-0.9	·	·	·	0.0344
CC1CC(C)CN(CC(C)(C)NS(=O)(=O)c2ccccc2)C1 (stereo unspecified)	88.9*	-1.1	-6.5	74.8	87.3	·
O=C(NCCCN1CCOCC1)c1cc2ccccc2o1	79.5*	5.0	-2.7	93.5	90.0	1.05
COc1cccc([C@@H]2Oc3ccc(OC)cc3C(=O)[C@H]2O)c1	13.9	2.5	28.6	9.1	5.3*	1.54
CCN(CCNC(=O)Nc1ccc(Cl)cc1)c1ccccc1	96.5*	-1.0	-24.2	17.5	42.6	·
COc1ccccc1-c1cc2nc(C)c(CCC(=O)NC(C)CCc3ccco3)c(C)n2n1 (stereo unspecified)	97.9*	-0.5	·	76.9	68.0	·
CCOc1cccc(OCCOCCN(C)Cc2ccccc2)c1	79.5*	0.3	-23.1	91.3	86.2	·
